Results on 19 compounds are retold here after PubChem BioAssay AID1671192 (National Center for Advancing Translational Sciences (NCATS), 2021).

Inconclusive results are not listed. Active and inactive are the calls of the source. The call rests on the fitted dose curve; in most records, active means well fitted curve in the direction sought with a large enough effect; inconclusive means small, poorly fitted or top-dose-only effect, or another doubt; inactive means no such curve, though single readings can be large or run the other way.

Sequence of Polyunsaturated fatty acid lipoxygenase ALOX15 (Homo sapiens) (P16050 whole entry, looked up): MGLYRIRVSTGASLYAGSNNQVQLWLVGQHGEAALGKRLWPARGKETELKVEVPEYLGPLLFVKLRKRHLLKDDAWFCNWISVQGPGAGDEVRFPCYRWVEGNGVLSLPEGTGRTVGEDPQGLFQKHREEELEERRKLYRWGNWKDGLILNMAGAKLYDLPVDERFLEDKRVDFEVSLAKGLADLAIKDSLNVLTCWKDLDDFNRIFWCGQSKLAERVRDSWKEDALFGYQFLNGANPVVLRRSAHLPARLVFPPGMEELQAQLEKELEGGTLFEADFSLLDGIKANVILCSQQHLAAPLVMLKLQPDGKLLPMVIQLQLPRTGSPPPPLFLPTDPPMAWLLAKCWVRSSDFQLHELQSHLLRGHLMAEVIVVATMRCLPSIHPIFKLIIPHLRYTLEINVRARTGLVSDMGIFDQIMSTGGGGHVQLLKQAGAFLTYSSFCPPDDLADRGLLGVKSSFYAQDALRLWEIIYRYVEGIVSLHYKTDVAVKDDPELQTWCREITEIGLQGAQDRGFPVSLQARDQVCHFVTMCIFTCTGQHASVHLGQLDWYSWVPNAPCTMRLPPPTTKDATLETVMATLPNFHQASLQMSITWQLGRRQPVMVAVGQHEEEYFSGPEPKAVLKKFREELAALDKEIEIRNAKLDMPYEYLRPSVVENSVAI

In this assay the target is Polyunsaturated fatty acid lipoxygenase ALOX15 (Homo sapiens) (UniProt P16050). As to the kind of experiment: Counterscreen qHTS for inhibitors of human arachidonate 12S-lipoxygenase (ALOX12): ALOX15 Assay. As to conditions: purified ALOX15 enzyme activity; series mostly up to 110 µM. In outline:
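Xylenol orange–ferric complex formation, read as the 573 nm to 405 nm absorbance ratio, tracks product from 50 uM arachidonic acid turned over for 30 min at RT. Enzyme is 40 nM ALOX15, pH 7.5 HEPES buffer, compound-preincubated 15 min.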
Background: The purpose of a counterscreen is to sort out artefacts and off-target activity.
Take `CN(C)C(=O)N1Cc2ccccc2OC2(CCN(C(=O)Cc3cnc[nH]3)CC2)C1`: the result was inactive.
Then `COCCCNC(=O)c1cc(C2CC2)nc2c1c(C1CCCN1)nn2-c1ccccc1` (centres undefined), with “inactive”; and `CC(C)OCCCNc1ncnc2c1CN(C1CCNC1)C(=O)CN2C` (centres undefined), with “inactive”.
As for `COc1ccc(-c2nc(C3CC3)nc3c2CN([S+](=O)([O-])c2ccccc2)CC3)cc1`, the entry is “inactive”.
As for `O=C1NC2(Cc3ccccc31)CN(C(=O)c1ccccc1F)C2`, the outcome was inactive.
Consider `CC1CCCN(c2ncnc3c2CN(C2CCNCC2)C(=O)CN3C)C1` (centres undefined), for which the call was inactive.
Turning to `Cn1nc(C2CCCNC2)c2c(C(=O)NCC(F)(F)F)cc(C3CC3)nc21` (centres undefined), the compound was called inactive.
For `O=C(c1ccccc1)N1CCn2c(nnc2C2CCNCC2)C1`, the outcome was inactive.
`CN1CC(=O)N(C2CCCNCC2)Cc2c1ncnc2N1CCC(C#N)CC1` (centres undefined): the result was inactive.
In the case of `O=Cc1ccc(-c2ccc(F)cc2)cc1`, the outcome was inactive.
As for `CCC(=O)N1Cc2ccccc2CC2(CCN(Cc3ccncc3)CC2)C1`, the entry is “inactive”; as for `CCCN1CCC2(CC1)Cc1ccccc1CN(C(=O)C(C)C)C2`, “inactive”; as for `CCC(=O)N1Cc2ccccc2CC2(CCCCN2CC2CCOCC2)C1` (centres undefined), “inactive”.
As for `O=Cc1ccc(-c2ccc(O)cc2)cc1`, the compound was classed as inactive.
On to `COc1ccccc1CNc1ncnc2c1CN(C1CCCNC1)C(=O)CN2C` (centres undefined), for which the compound was called inactive.
As for `CCc1ccccc1CN1CCCC12Cc1ccccc1CNC2=O` (centres undefined), the entry is “inactive”; as for `COc1ccc(-c2nc(C3CC3)nc3c2CN(C(=O)c2ccccc2)CC3)cc1`, “inactive”; as for `NCCC(=O)N1CCC2(CC1)CN(C(=O)Cc1ccc(Cl)cc1)CCO2`, “inactive”.
On to `O=C(c1ccc(C(F)(F)F)cc1)N1CC(Oc2ccc3c(c2)OCO3)C1`, for which the call was inactive.
